Measurements taken from publication PMC7862700, “An all-to-all approach to the identification of sequence-specific readers for epigenetic DNA modifications on cytosine”.

Assays:
Assay in all cases: DAPPL (digital affinity profiling via proximity ligation, sequencing); 10 mM Tris-HCl pH 7.5, 50 mM NaCl, 1 mM DTT, 4% glycerol, room temperature, 30 min; GST-TFs on glutathione beads, 16-mer random dsDNA library, 0.1% formaldehyde crosslink after washing; high values mean tight binding
FLI1 = target: T1, FLI1 (Homo sapiens, UniProt Q01543 1-452); conditions: protein: recombinant; tags: N-terminal GST; dsDNA, one strand shown
T1 sequence: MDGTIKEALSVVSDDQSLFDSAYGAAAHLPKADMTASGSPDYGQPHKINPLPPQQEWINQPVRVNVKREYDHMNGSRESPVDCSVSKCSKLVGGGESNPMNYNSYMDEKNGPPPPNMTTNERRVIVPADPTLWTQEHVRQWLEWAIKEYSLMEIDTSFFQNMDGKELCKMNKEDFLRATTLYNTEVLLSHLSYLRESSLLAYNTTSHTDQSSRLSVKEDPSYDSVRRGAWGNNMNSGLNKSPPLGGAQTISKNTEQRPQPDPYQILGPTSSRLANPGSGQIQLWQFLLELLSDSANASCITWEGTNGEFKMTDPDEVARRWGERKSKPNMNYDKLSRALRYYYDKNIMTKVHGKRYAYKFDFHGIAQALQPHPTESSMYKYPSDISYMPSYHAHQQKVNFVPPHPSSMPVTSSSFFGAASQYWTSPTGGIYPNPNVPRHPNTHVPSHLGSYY
Procedure, shortened: (§1)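 Binding signal is given per hexamer as its read frequency for a factor divided by its frequency in the tag-only sample. GST-fused human transcription factors were expressed in yeast, captured on glutathione beads, barcoded with DNA and pooled with that sample, then incubated with 200 nmole of a 16-mer random double-stranded DNA library in Tris/NaCl/DTT/glycerol buffer for 30 min at room temperature. The pools were then washed, crosslinked, proximity-ligated, amplified by PCR and sequenced on an Illumina NextSeq500.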

ELK1 = target: T2, ELK1 (Homo sapiens, UniProt P19419 1-428); conditions: protein: recombinant; tags: N-terminal GST; dsDNA, one strand shown
T2 sequence: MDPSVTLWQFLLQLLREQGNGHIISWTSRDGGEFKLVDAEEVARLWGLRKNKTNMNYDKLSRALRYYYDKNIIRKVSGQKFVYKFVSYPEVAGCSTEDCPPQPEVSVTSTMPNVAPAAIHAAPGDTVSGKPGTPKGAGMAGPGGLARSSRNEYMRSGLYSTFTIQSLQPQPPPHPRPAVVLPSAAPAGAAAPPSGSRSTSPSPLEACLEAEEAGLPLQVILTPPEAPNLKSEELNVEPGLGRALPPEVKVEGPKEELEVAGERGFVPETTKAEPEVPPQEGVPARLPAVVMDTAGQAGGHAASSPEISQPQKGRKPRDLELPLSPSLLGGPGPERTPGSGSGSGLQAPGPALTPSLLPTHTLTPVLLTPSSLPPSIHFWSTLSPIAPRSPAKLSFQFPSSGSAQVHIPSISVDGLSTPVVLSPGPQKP
Procedure, shortened: as §1

GABPA = target: T3, GABPA (Homo sapiens, UniProt Q06546 1-454); conditions: protein: recombinant; tags: N-terminal GST; dsDNA, one strand shown
T3 sequence: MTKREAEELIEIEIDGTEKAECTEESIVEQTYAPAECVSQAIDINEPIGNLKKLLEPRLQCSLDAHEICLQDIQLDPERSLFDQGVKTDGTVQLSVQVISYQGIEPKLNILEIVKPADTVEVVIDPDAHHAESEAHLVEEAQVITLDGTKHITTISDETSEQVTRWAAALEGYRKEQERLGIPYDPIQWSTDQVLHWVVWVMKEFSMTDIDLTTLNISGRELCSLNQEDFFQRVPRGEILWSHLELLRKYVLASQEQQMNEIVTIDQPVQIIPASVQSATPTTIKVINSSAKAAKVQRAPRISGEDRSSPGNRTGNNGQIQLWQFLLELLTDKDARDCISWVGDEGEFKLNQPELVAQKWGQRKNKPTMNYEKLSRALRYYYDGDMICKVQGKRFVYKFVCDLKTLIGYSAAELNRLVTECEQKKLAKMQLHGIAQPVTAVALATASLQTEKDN
Procedure, shortened: as §1

ERG = target: T4, ERG (Homo sapiens, UniProt P11308 1-479); conditions: protein: recombinant; tags: N-terminal GST; dsDNA, one strand shown
T4 sequence: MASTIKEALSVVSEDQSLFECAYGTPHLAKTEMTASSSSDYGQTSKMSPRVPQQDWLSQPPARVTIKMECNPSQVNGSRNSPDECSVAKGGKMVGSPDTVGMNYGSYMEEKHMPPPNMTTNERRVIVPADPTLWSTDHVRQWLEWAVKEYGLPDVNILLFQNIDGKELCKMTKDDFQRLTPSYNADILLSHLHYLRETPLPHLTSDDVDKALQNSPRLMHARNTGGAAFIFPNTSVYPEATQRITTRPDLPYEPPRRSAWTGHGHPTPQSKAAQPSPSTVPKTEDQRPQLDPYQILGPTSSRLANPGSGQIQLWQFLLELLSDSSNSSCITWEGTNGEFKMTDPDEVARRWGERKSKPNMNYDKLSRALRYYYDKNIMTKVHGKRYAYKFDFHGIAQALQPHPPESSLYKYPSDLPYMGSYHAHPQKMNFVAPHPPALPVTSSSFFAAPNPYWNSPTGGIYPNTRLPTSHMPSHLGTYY
Procedure, shortened: as §1

ELF1 = ELF1 (Homo sapiens, UniProt P32519 1-619); conditions: protein: recombinant; tags: N-terminal GST; dsDNA, one strand shown
Procedure, shortened: as §1

EHF = target: T5, EHF (Homo sapiens, UniProt Q9NZC4 1-300); conditions: protein: recombinant; tags: N-terminal GST; dsDNA, one strand shown
T5 sequence: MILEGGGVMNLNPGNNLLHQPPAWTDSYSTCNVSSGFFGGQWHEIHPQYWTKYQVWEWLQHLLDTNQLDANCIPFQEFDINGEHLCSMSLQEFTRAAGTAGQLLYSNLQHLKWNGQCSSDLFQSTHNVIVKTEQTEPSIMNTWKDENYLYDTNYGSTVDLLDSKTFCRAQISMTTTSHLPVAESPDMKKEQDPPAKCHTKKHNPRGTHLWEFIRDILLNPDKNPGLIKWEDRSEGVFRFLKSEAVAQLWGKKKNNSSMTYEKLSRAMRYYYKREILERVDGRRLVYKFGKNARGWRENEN
Procedure, shortened: as §1

SPI1 = SPI1 (Homo sapiens, UniProt P17947 1-270); conditions: protein: recombinant; tags: N-terminal GST; dsDNA, one strand shown
Procedure, shortened: as §1

SPIB = SPIB (Homo sapiens, UniProt Q01892 1-262); conditions: protein: recombinant; tags: N-terminal GST; dsDNA, one strand shown
Procedure, shortened: as §1

ELK3 = target: T6, ELK3 (Homo sapiens, UniProt P41970 1-407); conditions: protein: recombinant; tags: N-terminal GST; dsDNA, one strand shown
T6 sequence: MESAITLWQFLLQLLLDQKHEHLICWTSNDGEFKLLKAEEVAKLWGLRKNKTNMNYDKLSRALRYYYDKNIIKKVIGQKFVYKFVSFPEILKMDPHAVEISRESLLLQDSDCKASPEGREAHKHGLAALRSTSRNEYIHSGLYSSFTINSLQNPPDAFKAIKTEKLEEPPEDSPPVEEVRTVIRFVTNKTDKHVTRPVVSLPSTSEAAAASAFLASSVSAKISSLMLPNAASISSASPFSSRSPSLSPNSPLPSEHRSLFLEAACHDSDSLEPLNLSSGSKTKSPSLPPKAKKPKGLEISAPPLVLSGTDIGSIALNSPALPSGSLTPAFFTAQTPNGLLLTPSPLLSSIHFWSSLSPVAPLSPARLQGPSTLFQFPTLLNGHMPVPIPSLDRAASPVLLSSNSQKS
Procedure, shortened: as §1

FEV = target: T7, FEV (Homo sapiens, UniProt Q99581 1-238); conditions: protein: recombinant; tags: N-terminal GST; dsDNA, one strand shown
T7 sequence: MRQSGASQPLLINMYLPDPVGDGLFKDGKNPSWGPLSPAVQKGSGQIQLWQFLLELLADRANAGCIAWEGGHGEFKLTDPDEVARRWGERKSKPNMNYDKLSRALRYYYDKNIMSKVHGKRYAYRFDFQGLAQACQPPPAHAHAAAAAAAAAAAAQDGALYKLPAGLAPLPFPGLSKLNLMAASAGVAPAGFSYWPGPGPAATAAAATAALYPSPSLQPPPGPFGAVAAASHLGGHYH
Procedure, shortened: as §1

ETV5 = ETV5 (Homo sapiens, UniProt P41161 1-510); conditions: protein: recombinant; tags: N-terminal GST; dsDNA, one strand shown
Procedure, shortened: as §1

HSF1 = HSF1 (Homo sapiens, UniProt Q00613 1-529); conditions: protein: recombinant; tags: N-terminal GST; chain copies: 3; dsDNA, one strand shown
Procedure, shortened: as §1

SPIC = target: T8, SPIC (Homo sapiens, UniProt Q8N5J4 1-248); conditions: protein: recombinant; tags: N-terminal GST; dsDNA, one strand shown
T8 sequence: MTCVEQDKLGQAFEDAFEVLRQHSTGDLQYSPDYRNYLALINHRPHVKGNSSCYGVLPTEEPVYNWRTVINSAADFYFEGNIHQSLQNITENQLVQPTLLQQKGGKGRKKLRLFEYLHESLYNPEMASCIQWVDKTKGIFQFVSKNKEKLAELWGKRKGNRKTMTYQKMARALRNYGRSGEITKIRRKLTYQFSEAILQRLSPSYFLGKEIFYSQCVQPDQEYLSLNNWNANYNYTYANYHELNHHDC
Procedure, shortened: as §1

ELF4 = ELF4 (Homo sapiens, UniProt Q99607 1-663); conditions: protein: recombinant; tags: N-terminal GST; dsDNA, one strand shown
Procedure, shortened: as §1

ELK4 = target: T9, ELK4 (Homo sapiens, UniProt P28324-2 1-405); conditions: protein: recombinant; tags: N-terminal GST; dsDNA, one strand shown
T9 sequence: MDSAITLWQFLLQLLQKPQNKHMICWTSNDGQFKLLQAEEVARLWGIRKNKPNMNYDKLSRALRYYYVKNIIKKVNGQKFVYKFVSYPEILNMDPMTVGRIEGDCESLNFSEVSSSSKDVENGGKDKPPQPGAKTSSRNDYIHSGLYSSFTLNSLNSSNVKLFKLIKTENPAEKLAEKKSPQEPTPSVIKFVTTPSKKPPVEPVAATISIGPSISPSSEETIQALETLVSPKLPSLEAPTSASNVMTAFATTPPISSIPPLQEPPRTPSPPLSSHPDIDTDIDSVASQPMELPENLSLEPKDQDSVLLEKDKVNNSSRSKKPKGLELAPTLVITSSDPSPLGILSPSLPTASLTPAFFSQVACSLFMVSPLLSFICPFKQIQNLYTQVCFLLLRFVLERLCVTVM
Procedure, shortened: as §1

ETV2 = target: T10, ETV2 (Homo sapiens, UniProt O00321 1-342); conditions: protein: recombinant; tags: N-terminal GST; dsDNA, one strand shown
T10 sequence: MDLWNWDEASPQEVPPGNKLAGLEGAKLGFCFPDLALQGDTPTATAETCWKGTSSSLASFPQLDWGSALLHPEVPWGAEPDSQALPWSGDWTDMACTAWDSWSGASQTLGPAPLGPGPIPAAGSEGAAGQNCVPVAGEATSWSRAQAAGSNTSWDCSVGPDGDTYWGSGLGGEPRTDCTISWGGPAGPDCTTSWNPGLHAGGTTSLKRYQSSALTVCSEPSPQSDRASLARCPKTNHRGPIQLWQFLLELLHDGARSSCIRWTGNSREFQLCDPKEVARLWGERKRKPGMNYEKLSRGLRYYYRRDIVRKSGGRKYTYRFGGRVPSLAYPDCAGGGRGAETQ
Procedure, shortened: as §1

ELF3 = target: T11, ELF3 (Homo sapiens, UniProt P78545 1-371); conditions: protein: recombinant; tags: N-terminal GST; dsDNA, one strand shown
T11 sequence: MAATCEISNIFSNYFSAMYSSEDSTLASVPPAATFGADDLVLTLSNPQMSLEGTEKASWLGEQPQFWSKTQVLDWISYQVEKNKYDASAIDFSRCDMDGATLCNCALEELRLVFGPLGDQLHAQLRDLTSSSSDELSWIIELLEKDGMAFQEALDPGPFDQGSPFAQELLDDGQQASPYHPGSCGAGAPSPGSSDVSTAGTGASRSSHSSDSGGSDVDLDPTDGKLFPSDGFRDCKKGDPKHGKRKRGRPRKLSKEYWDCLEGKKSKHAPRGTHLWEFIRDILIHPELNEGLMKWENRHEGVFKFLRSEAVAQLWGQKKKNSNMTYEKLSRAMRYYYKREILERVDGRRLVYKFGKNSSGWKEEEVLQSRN
Procedure, shortened: as §1

CRX = CRX (Homo sapiens, UniProt O43186 1-299); conditions: protein: recombinant; tags: N-terminal GST; dsDNA, one strand shown
Procedure, shortened: as §1

ETV1 = ETV1 (Homo sapiens, UniProt P50549 1-477); conditions: protein: recombinant; tags: N-terminal GST; dsDNA, one strand shown
Procedure, shortened: as §1

Sequence of ELF4 (Q99607 whole entry): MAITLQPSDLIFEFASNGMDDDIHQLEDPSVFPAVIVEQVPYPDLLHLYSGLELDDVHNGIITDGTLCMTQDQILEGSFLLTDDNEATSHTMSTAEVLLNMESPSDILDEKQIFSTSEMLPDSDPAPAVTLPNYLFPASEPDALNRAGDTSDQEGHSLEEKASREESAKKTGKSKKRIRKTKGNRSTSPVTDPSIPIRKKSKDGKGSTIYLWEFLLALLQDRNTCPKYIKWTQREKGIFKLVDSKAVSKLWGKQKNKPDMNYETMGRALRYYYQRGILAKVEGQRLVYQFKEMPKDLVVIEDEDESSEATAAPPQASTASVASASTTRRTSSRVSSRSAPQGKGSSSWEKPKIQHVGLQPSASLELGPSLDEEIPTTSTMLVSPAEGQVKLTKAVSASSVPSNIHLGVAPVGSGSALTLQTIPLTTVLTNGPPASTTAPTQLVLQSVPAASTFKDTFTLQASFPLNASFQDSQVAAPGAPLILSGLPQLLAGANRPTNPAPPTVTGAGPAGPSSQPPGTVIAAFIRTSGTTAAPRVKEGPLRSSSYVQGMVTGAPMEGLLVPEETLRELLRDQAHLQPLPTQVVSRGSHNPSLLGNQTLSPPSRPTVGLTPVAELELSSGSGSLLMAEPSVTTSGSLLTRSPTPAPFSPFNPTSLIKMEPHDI
Sequence of ELF1 (P32519 whole entry): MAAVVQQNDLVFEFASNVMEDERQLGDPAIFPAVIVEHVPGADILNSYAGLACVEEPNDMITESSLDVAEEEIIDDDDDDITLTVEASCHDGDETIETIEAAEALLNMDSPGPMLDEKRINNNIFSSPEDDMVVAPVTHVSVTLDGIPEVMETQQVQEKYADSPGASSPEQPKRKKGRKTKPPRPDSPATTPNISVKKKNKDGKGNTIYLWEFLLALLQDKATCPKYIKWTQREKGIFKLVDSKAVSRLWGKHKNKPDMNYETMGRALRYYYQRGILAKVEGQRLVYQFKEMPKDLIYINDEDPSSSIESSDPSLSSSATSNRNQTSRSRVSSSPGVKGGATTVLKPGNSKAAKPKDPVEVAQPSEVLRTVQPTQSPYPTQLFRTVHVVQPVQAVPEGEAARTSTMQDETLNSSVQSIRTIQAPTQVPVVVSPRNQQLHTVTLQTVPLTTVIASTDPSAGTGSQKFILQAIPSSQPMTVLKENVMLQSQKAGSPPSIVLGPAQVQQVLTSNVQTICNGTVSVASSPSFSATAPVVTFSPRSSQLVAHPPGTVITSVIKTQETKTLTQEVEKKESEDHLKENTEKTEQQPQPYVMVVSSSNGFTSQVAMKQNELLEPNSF
Sequence of CRX (O43186 whole entry): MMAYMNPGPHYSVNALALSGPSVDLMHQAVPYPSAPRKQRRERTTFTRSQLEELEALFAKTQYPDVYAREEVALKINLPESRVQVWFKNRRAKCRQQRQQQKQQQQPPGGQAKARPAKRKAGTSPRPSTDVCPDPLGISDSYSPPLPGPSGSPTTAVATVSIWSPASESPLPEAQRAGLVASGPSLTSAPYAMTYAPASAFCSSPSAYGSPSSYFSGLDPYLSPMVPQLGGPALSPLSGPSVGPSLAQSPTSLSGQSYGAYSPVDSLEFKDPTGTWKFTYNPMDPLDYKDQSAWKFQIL
Sequence of ETV1 (P50549 whole entry): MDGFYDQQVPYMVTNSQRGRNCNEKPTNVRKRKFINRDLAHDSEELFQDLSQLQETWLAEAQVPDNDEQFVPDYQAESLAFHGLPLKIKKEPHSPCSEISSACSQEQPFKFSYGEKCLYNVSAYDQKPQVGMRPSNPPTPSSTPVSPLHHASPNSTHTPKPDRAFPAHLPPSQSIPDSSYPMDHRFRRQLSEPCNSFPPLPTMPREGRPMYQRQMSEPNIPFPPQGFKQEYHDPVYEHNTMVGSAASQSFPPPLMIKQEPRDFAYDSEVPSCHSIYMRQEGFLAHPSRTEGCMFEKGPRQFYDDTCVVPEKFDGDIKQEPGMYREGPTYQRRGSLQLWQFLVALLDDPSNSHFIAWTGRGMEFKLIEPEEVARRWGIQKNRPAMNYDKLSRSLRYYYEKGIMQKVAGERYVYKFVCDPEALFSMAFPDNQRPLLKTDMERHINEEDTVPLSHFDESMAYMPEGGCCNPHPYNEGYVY
Sequence of HSF1 (Q00613 whole entry): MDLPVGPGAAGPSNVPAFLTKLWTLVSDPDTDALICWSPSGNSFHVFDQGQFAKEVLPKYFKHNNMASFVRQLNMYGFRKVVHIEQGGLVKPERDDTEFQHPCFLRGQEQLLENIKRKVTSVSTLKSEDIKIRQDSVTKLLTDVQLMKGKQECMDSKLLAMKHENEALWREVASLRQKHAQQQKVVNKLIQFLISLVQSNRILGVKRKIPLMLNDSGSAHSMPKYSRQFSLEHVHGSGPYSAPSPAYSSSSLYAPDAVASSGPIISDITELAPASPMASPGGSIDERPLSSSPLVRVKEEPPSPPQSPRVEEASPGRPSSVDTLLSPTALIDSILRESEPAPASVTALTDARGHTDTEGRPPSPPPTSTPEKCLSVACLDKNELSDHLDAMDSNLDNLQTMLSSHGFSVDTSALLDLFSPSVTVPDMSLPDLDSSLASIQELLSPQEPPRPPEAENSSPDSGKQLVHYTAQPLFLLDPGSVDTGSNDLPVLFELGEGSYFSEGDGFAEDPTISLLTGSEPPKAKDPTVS
Sequence of ETV5 (P41161 whole entry): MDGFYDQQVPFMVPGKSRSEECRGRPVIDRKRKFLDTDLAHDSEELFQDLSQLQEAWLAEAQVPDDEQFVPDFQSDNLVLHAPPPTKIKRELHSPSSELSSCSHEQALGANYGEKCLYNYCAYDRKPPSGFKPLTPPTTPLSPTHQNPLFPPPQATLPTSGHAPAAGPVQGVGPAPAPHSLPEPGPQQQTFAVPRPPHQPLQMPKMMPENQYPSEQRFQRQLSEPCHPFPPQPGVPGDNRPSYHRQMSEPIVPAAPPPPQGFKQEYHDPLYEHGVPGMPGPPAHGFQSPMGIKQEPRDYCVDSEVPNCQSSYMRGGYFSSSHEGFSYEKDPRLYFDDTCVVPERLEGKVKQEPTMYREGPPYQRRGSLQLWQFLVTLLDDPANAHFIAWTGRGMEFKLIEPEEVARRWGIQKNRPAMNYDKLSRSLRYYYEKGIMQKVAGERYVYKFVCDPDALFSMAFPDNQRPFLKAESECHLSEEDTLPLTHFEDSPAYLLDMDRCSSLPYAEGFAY
Sequence of SPIB (Q01892 whole entry): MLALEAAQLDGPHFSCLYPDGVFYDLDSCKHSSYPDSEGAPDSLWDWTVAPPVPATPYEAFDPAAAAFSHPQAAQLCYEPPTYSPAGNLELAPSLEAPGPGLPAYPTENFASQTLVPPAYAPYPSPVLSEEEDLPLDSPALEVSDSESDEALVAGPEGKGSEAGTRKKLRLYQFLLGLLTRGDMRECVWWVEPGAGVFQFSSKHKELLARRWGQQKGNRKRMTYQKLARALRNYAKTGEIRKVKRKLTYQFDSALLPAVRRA

Sequence: ATTTGA
- binding signal (FLI1): 1.34 fold enrichment (6-mer frequency, TF over GST control)
- binding signal (ELK1): 1.1 fold enrichment (6-mer frequency, TF over GST control)
- binding signal (GABPA): 1.26 fold enrichment (6-mer frequency, TF over GST control)
- binding signal (ERG): 1.23 fold enrichment (6-mer frequency, TF over GST control)
- binding signal (ELF1): 1.12 fold enrichment (6-mer frequency, TF over GST control)
- binding signal (EHF): 1.27 fold enrichment (6-mer frequency, TF over GST control)
- binding signal (SPI1): 1.17 fold enrichment (6-mer frequency, TF over GST control)
- binding signal (SPIB): 1.36 fold enrichment (6-mer frequency, TF over GST control)
- binding signal (ELK3): 1.05 fold enrichment (6-mer frequency, TF over GST control)
- binding signal (FEV): 1.17 fold enrichment (6-mer frequency, TF over GST control)
- binding signal (ETV5): 1.16 fold enrichment (6-mer frequency, TF over GST control)
- binding signal (HSF1): 1.21 fold enrichment (6-mer frequency, TF over GST control)
- binding signal (SPIC): 1.11 fold enrichment (6-mer frequency, TF over GST control)
- binding signal (ELF4): 1.21 fold enrichment (6-mer frequency, TF over GST control)
- binding signal (ELK4): 1.07 fold enrichment (6-mer frequency, TF over GST control)
- binding signal (ETV2): 1.16 fold enrichment (6-mer frequency, TF over GST control)
- binding signal (ELF3): 1.16 fold enrichment (6-mer frequency, TF over GST control)
- binding signal (CRX): 1.41 fold enrichment (6-mer frequency, TF over GST control)
- binding signal (ETV1): 1.2 fold enrichment (6-mer frequency, TF over GST control)
